The source of these data is PubChem BioAssay.

The structures appear in SMILES notation.

In test [1] the test system is Human papillomavirus type 1a protein E7 (residues 44-93). The experiment in a line: HPV1a E7 fragment binders on microarrays, primary screen, biochemical, small-molecule microarray, residues 44-93, 635 nm fluorescence (AID 1108).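 Further: E7 fragment applied at 1 µg/mL in TBST for 1 h at 4 C; score combines spot fluorescence with its signal to noise ratio.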 Conditions: small-molecule microarray binding, fluorescence 635 nm; higher = more signal.
Test [2] is described as follows: modulators of HCV replicon luciferase signal, primary screen, HCV replication inhibitor project, Huh7 cells, luciferase reporter (AID 1109).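 Further: huh7 hepatoma cells harbouring a luciferase neomycin HCV replicon reporter; luciferase luminescence as measure of HCV replicon replication; test concentration not given here.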 Conditions: 48 h, higher = more signal. (In general: Replicon systems follow genome replication, usually without infectious particles.)
Test [3] deals with Left-right determination factor 2 (Homo sapiens) (UniProt O00292). The experiment in a line: LEFTY2 binders on small-molecule microarrays, primary screen, biochemical, small-molecule microarray, 635 nm fluorescence scan (AID 1110). The conditions noted are these: LEFTY2 binding, higher = more signal.
Sequence of Left-right determination factor 2 (Homo sapiens) (O00292 whole entry, looked up): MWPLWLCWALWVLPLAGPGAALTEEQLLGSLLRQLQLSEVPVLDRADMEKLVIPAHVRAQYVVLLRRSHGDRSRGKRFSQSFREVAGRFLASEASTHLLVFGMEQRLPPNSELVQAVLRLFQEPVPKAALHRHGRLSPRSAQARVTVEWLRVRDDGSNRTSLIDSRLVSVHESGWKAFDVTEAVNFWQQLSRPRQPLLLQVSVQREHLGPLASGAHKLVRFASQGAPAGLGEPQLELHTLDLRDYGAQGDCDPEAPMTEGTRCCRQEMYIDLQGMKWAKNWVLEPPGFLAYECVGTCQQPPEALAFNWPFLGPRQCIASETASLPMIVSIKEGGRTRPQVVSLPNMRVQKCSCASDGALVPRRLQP
For test [4], the target named is Calmodulin-1 (Homo sapiens) (UniProt P0DP23). Put plainly: CALM1 binders on microarrays, EGTA buffer, profiling panel, biochemical, small-molecule microarray, Cy5-labelled CALM1 (AID 1111).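 Further: labelled calmodulin applied in Tris saline Tween buffer holding calcium plus EGTA and DTT.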 Conditions: Cy5-CALM1 binding fluorescence, higher = more signal.
Test [5] shares this target. The experiment in a line: calcium-bound CALM1 binders on microarrays, profiling panel, artefact control for SMM control-protein annotation, biochemical, small-molecule microarray, Cy5-labelled CALM1, plus calcium (AID 1112).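 Further: score merges spot fluorescence with signal to noise from triplicate slides.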 Conditions: Cy5-CALM1 binding fluorescence, higher = more signal.
Test [6] can be described thus: small-molecule microarray binders of probe aWnt5a, primary screen, biochemical, biotinylated probe, 635/667 nm fluorescence (AID 1113).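 Further: score merges 667 nm fluorescence intensity with signal-to-noise per printed feature.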 Conditions: higher = more signal.
A short description of test [7]: small-molecule microarray binders of probe aShh, primary screen, biochemical, biotinylated probe, 635/667 nm fluorescence (AID 1114).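 Further: probe is biotin-labelled aShh protein from a stem cell growth factor screen; measures binding of labelled protein to compounds printed on the slide; score merges feature fluorescence at 667 nm with signal-to-noise.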 Conditions: higher = more signal.
The nature of test [8]: small-molecule microarray binders of probe aNog, primary screen, biochemical, biotinylated probe, 635/667 nm fluorescence (AID 1115).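 Further: probe is biotinylated aNog protein used at 0.15 µg/mL for 1 h at 4 C; z-score combines 667 nm fluorescence of each spot with its signal to noise.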 Conditions: higher = more signal.
Test [9] has as its target Torsin-1A-interacting protein 1 (Homo sapiens) (UniProt Q5JTV8). The experiment in a line: LAP1 binders from COS7 cell lysate, primary screen, small-molecule microarray, 635/667 nm fluorescence (AID 1116). Conditions: COS7-hLAP1 lysate binding, 635 nm fluorescence, higher = more signal.
In test [10] the target is Alpha-bungarotoxin (Bungarus multicinctus) (UniProt P60615). The experiment in a line: alpha-bungarotoxin binders on microarray, profiling panel, artefact control for SMM control protein annotation, biochemical, small-molecule microarray, Alexa647 label, 635/667 nm fluorescence (AID 1117). Conditions: alpha-BTX-A647 binding fluorescence, higher = more signal.
Sequence of Alpha-bungarotoxin (Bungarus multicinctus) (P60615 whole entry, looked up): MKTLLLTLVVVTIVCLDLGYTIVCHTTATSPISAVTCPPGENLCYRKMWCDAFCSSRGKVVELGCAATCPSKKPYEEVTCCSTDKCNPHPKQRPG

Sequence of Torsin-1A-interacting protein 1 (Homo sapiens) (Q5JTV8 whole entry, looked up): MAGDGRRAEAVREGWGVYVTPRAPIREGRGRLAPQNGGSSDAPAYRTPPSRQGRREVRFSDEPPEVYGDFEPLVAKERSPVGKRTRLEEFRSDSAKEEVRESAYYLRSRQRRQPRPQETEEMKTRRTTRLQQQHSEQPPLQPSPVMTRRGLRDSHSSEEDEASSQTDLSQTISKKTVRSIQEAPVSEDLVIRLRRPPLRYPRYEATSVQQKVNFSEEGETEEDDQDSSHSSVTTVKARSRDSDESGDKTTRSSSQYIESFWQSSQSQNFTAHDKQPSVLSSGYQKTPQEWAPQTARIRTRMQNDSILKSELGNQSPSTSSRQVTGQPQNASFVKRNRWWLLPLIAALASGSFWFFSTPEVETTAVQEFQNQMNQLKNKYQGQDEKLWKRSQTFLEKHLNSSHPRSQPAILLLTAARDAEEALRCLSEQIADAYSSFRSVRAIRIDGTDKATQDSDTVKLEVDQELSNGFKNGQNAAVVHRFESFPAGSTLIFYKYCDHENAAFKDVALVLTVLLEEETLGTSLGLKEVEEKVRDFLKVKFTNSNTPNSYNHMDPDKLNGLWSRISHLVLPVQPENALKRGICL

Consider `C=C(CCCC)/C(=C/C[C@H](OC(=O)c1ccncc1)c1cccc(OCCO)c1)c1cnc2ccccc2c1`, for which the composite z-score in test [1] is 1.39; in test [3], 0.354; in [4], 0.0734; in [5], -0.731; in test [6], -0.0459; in test [7], -0.0035. Also, the composite z-score in [8] is -0.0496; in test [9], -0.064; in test [10], 0.551. The same compound had a z-score in [2] of -2.46.
Regarding `COc1ccc([Si](C)(C)[C@H]2[C@H](CC(=O)N3CCC[C@H]3CO)O[C@@]3(C(=O)N(Cc4ccc(N5CCCCC5=O)cc4)c4ccccc43)[C@@H]2C)cc1`, the composite z-score in [1] was 1.4; in test [3] it was 0.721; in test [4] it was 0.441; in test [5] it was -0.393; in test [6], -0.0239; in [7], 0.0639. For the same compound, the composite z-score in [8] was 1.32; in test [9] it was 1.15; in test [10], 1.62. In [2], the z-score was -1.46.
With `OCCCC1=CC(c2ccc(CN3CCCC3)cc2)N(Cc2cccc(OC(F)(F)F)c2)CC1` (stereo not given), the composite z-score in test [1] was -0.526; in [3], -0.103; in test [4], -0.197; in test [5], 0.769; in test [6], -0.096; in test [7] it was -0.0769. Besides, the composite z-score was -0.0898 in test [8], 0.779 in [9] and -0.371 in test [10]. The compound also yielded a z-score in test [2] of -4.72.
Turning to `C=C(CCCC)/C(=C/C[C@H](OC(C)=O)c1cccc(OCCO)c1)c1cnc2ccccc2c1`, the composite z-score in [1] was -0.114; in [3], -0.234; in [4], -0.437; in test [5] it was -0.896; in test [6], -0.0684; in [7] it was 0.0723. Besides, the composite z-score in test [8] worked out at 0.0664; in test [9], 0.558; in [10] it was 0.387. In test [2], this compound registered a z-score of -2.3.
`CC(C)C[C@@H]1NC(=O)[C@@]23C(=O)N[C@@H](Cc4ccccc4)C2[C@H](C)[C@@]2(C)O[C@H]2C3/C=C/C/C=C\CNC(=O)CNC1=O` (stereo not given in full): the composite z-score was 0.346 in test [1]; 0.259 in test [3]; -0.535 in test [4]; -0.963 in test [5]; -0.0478 in [6]; -0.138 in test [7]. Moreover, the values for the composite z-score in test [8], in test [9] and in test [10] were -0.125, 0.189 and 0.49, respectively. Moreover, the z-score in test [2] is 0.349.
Take `C#CCN1[C@@H](Cc2ccccc2)C(=O)O[C@H](Cc2ccccc2)[C@@H]1/C=C/C1CC1`: the composite z-score was 0.805 in test [1]; 0.137 in test [3]; -0.63 in test [4]; -0.717 in test [5]; -0.118 in [6]; -0.0337 in test [7]. Also, the composite z-score in [8] was -0.196; in test [9], 0.436; in test [10] it was 0.456. The same compound had a z-score in test [2] of -2.28.
As for `CN(C)CCCCNC(=O)[C@H]1C[C@H]2C(=O)N3CCC[C@H]3C(=O)N2[C@H]1c1cccc(OCCO)c1`, the composite z-score in test [1] was 1.4; in [3] it was -0.35; in test [4], 0.915; in [5] it was 0.836; in test [6], -0.144; in test [7] it was 0.134. Moreover, the composite z-score in test [8] was 1.14; in test [9], 0.495; in test [10] it was 1.43. The same compound gave a z-score in test [2] of -0.0955.
In the case of `COc1ccc(C(O)C2C=CC3C(=O)NC(=O)C3N2Nc2ccc(Cl)cc2Cl)c2ccccc12` (stereo not given), the composite z-score was 0.795 in [1]; -0.65 in [3]; 2.02 in test [4]; 1.08 in [5]; -0.181 in [6]; -0.116 in test [7]. Further, the results for the composite z-score in test [8], in test [9] and in [10] were -1.02, 0.693 and 1.17, respectively. The compound also registered a z-score in test [2] of -0.0178.
As to `COC(=O)C1=CC(CCCO)=CC(c2cccs2)N(Cc2cc3c(cc2Br)OCO3)C=C1C(=O)OC` (stereo not given), the composite z-score in test [1] turned out to be 0.931; in test [3], 0.578; in [4], 1.69; in test [5], 0.458; in test [6] it was 0.0618; in test [7], 0.246. Besides, the composite z-score in [8] is -0.0381; in test [9], 0.834; in test [10], 2.49. In test [2], this compound had a z-score of -1.64.
For the compound `C=C(COC)C(=O)CC[C@@H](OC(C)=O)c1ccccc1OCCO`, the composite z-score in [1] is 0.0358; in [3], 0.325; in test [4] it was -0.85; in test [5] it was -0.976; in test [6] it was -0.175; in [7], -0.0626. The figures for the composite z-score in [8], in test [9] and in test [10] were 0.493, 1.28 and 0.0746, respectively. The z-score in test [2] is -2.72.
In the case of `COc1ccc([Si](C)(C)[C@@H]2[C@@H](CC(=O)N3Cc4ccccc4C[C@H]3CO)O[C@]3(C(=O)N(Cc4ccc(N5CCOC5=O)cc4)c4ccccc43)[C@H]2C)cc1`, the composite z-score is 0.225 in test [1]; 0.874 in test [3]; -0.422 in test [4]; -0.497 in [5]; -0.119 in test [6]; 0.0639 in [7]. For the same compound, the composite z-score in test [8] was -0.339; in test [9], 1.86; in test [10] it was 1.42. The z-score in test [2] was -3.78.
As for `C=C(COC)C(=O)CC[C@H](OC(=O)c1cccnc1)c1ccc(OCCO)cc1`, the composite z-score in [1] is 1.27; in test [3] it was 0.65; in test [4], -0.395; in [5], -1.33; in test [6], -0.176; in test [7], -0.379. Further, the figures for the composite z-score in test [8], in test [9] and in [10] were -0.0762, 2.53 and 0.994, respectively. This compound displayed a z-score in test [2] of -0.345.
`CCCCCCc1nc(-c2ccc(-c3ccc(Cl)c(Cl)c3)o2)cc2c1[Si](C(C)C)(C(C)C)OC2`: the composite z-score in test [1] was -0.474; in [3], -0.924; in test [4], -0.444; in [5], 0.742; in [6], -0.174; in test [7] it was -0.372. Also, the composite z-score in [8] is -0.278; in [9], -0.875; in test [10] it was -0.782. Besides, in test [2], the z-score is -0.967.
For the compound `C=CCC(OC(C)=O)[C@@H]1[C@@H](N(Cc2cccc3ccccc23)C(=O)c2ccc(-c3ccccc3)cc2)c2cc(OCCCO)ccc2N1C(=O)Cc1ccc2ccccc2c1` (stereo not given in full), the composite z-score in test [1] was -0.515; in test [3] it was -0.181; in test [4], 0.858; in test [5] it was 0.912; in test [6], 0.0399; in test [7], 0.0278. The composite z-score is -0.0773 in [8], 0.438 in test [9] and 0.106 in test [10]. In test [2], the z-score was -0.105.
In the case of `COc1ccc(C(O)C2C=CC3C(=O)N(c4ccccc4)C(=O)C3N2Nc2ccc(C#N)cc2)cc1OCc1ccccc1` (stereo not given), the composite z-score in [1] is 1.04; in [3], -0.165; in test [4], 2.32; in test [5], 1.29; in [6], 0.0497; in test [7], 0.171. For the same compound, the composite z-score came out at 0.1 in test [8], 2.54 in [9] and 1.16 in [10]. In test [2], the z-score was -0.738.
On to `CCOC(=O)C1=CCC(c2cc3ccccc3[nH]2)N(CCN2CC(C(=O)OCC)=CCC2c2cc3ccccc3[nH]2)C1` (stereo not given), for which the composite z-score in test [1] was 1.34; in [3] it was 0.0083; in test [4], 0.884; in test [5], -0.608; in test [6], -0.0203; in test [7], 0.0639. The composite z-score in [8] was found to be 0.302; in [9], 0.0389; in test [10], 0.927. Moreover, the z-score in test [2] was -1.87.
As to `COC(=O)[C@@]1(Cc2ccc(OC)cc2)[C@H]2c3cc(C(=O)N4CCCC4)n(Cc4ccc(Cl)c(C(F)(F)F)c4)c3C[C@H]2CN1C(=O)c1ccccc1`, the composite z-score in test [1] is 1.47; in test [3], 0.0524; in test [4], 2.74; in [5] it was 1.35; in test [6], 0.207; in test [7], 0.165. Besides, the results for the composite z-score in test [8], in test [9] and in test [10] were 2.07, 1.98 and 1.62, respectively. In test [2], the z-score is -2.
